Source: PubChem BioAssay
LASV entry inh – Lassa virus entry inhibition; Potency, µM (titrated, usually from 49.2 µM), inactives show at the highest dose activity change, negative = inhibition, usual class: inhibitors; 18,000 compounds, 4.1% hits; AID 720533; Lassa virus pseudotyped entry inhibition, cell-based qHTS
MARV entry inh – inhibitors of Marburg virus binding or entry into cells; AID 720532; 18,000 compounds, 6.5% hits; Marburg virus pseudotype entry/binding inhibition, cell-based; Potency, µM (highest dose often 49.2 µM), inactives show at the highest dose activity change, negative = inhibition, usual class: inhibitors
An asterisk follows results filed as active; ? = inconclusive; · = no result shown; ! = repeats disagree; [ ] = another dose, or the depositor's remark. Compounds with a hit are over-represented: about 8.6% of the library has one in this group of screens. Calls come from the whole dose curve; tested in HEK293 cells. % is set by controls: 0 for no effect and ±100 for the full control effect; potency is the fitted concentration of half-maximal effect.

SMILES	LASV entry inh	MARV entry inh
COc1ccc2c(c1)CCc1cnc(-n3ncc(C(=O)N4CCN(CCO)CC4)c3C3CC3)nc1-2	1%	7%
C[C@H]1O[C@@H](O[C@H]2[C@@H](O)C[C@H](O[C@H]3[C@@H](O)C[C@H](O[C@H]4CC[C@@]5(C)[C@H](CC[C@@H]6[C@@H]5CC[C@]5(C)[C@@H](C7=CC(=O)OC7)CC[C@]65O)C4)O[C@@H]3C)O[C@@H]2C)C[C@H](O)[C@@H]1O	?	0.089µM*
COc1ccccc1O	-13%[107 µM]	24%[107 µM]
COC(=O)C1=C(C)N(Cc2ccccc2)C(=NCCCCO)NC1c1cccc(F)c1 (stereo unspecified)	·	57%[8.59 µM]
CN1C[C@H](C(=O)N[C@]2(C)O[C@@]3(O)[C@H]4CCCN4C(=O)[C@H](Cc4ccccc4)N3C2=O)C[C@H]2c3cccc4[nH]cc(c34)C[C@@H]21	3%	31%
CCCCCC(=O)N1C[C@@H](O)[C@H](n2cc(COC(=O)c3ccccc3)nn2)C[C@H]1c1ccc(Cl)cc1	-18%	?
CC(CCC(=O)OC[C@H]1O[C@H](C#Cc2ccccc2)C=C[C@H]1Oc1ccc(C)cc1)=NO[C@@H](C)CN1CCCCc2nc(C)c(C)cc21	24%[8.59 µM]	-16%[8.59 µM]
CC(=O)OC1CC(OC(C)=O)[C@]2(C)C(CC(OC(C)=O)[C@]3(C)C2CC[C@@]2(C)C(c4ccoc4)C(=O)C4O[C@]432)C1(C)C (stereo partly specified)	-16%	16µM*
CC(=O)[C@@]12C3[C@@H](CCN3C(=O)N[C@H]1c1ccccc1)[C@H]2c1ccccc1 (stereo partly specified)	-4%[8.59 µM]	21%[8.59 µM]
O=C1NC(=O)C(c2cccc(Cl)c2)=C1Nc1ccc(Cl)c(C(=O)O)c1	17%	-38%
CC(C)(C)c1nc(-c2ccccc2)oc1Nc1ccc2ccccc2c1	31%[8.59 µM]	-24%[8.59 µM]
Cc1ncc(CO)c(CO)c1O	-7%	28µM*!
COc1cccc2c1[C@@H]1CN(CCCCn3c(=O)[nH]c4c(sc5ncc(-c6ccccc6)nc54)c3=O)C[C@@H]1CO2	-4%	10µM*
CCCC(=O)O[C@]1(C(=O)COC(=O)CC)[C@@H](C)C[C@H]2[C@@H]3CCC4=CC(=O)C=C[C@]4(C)[C@@]3(F)[C@@H](O)C[C@@]21C	?	11µM*
CCCCOC(=O)c1ccc(N)cc1	?	5%
C=CCOC(=O)C(C(C)=O)[C@@H](NC(=O)OC)c1ccc(F)cc1 (stereo partly specified)	12%[8.59 µM]	20%[8.59 µM]
CC(=O)OC[C@H]1O[C@@H](ON=C2C[C@@H](O)[C@@H](O)[C@@H]3[C@H]4C(=O)N(Cc5ccccc5)C(=O)[C@@H]4CC[C@@H]23)[C@H](OC(C)=O)[C@@H](OC(C)=O)[C@H]1OC(C)=O	21%[8.59 µM]	-9%[8.59 µM]
COC1(CS(=O)c2ccccc2)CCN(CCc2c[nH]c3ccc(F)cc23)CC1 (stereo unspecified)	-13%	16µM*
C=CCCC1(C(=O)c2ccccc2)C(=O)C(CC=C(C)C)=C(OC)C(CC=C(C)C)(CCC=C(C)C)C1=O (stereo unspecified)	·	-1%[8.59 µM]
CC(C)ON(C(C(=O)NO)C(C)C)S(=O)(=O)c1ccc(-c2ccccc2)cc1 (stereo unspecified)	6.3µM*	6.3µM*
C=CCN(C)CCCCCCOc1ccc(C(=O)c2ccc(Br)cc2)c(F)c1	?	4µM*
CCOC(=O)[C@@H](C)N1[C@H](C)[C@H](c2ccccc2)Oc2cc(Br)ccc2S1(=O)=O	14µM*	?
CCOC(=O)NN=C1C[C@@H](O)[C@@H](O)[C@@H]2[C@H]3C(=O)N(Cc4ccccc4)C(=O)[C@@H]3CC[C@@H]12	8%[8.59 µM]	25%[8.59 µM]
Cc1cc(-c2ccccn2)cc(C)c1C=Cc1cncc(-c2nn[nH]n2)c1	38%	-21%
CCC1(C2CCN(Cc3cccc4ccccc34)CC2)NC(=O)N(Cc2ccc3c(c2)OCO3)C1=O (stereo unspecified)	-30%	?
SMILES	LASV entry inh	MARV entry inh
CC1=C(C(=O)Nc2ccc3[nH]ncc3c2)C(c2ccc(Cl)c(Cl)c2)CC(=O)N1 (stereo unspecified)	17%	-18%
CC(C)(C)[Si](C)(C)OCCC[C@@H]1C[C@H]2C=CCOP(=O)(O1)O2	-2%	14%
O=C1C(=O)c2ncccc2-c2cccnc21	2.5µM*	?
CC[C@@]1(O)CC(O)c2c(cc3c(c2O)C(=O)c2c(O)ccc(O)c2C3=O)C1C(=O)OC (stereo partly specified)	6%	-20%
CCS(=O)(=O)NCc1c(C)ncc2c1CCN(C(=O)c1csc(-c3cccs3)n1)C2	-23%	4%
COC(=O)[C@@H]1[C@@H](c2ccccc2)NC(=O)N(CCc2cc(OC)c(OC)c(OC)c2)[C@@H]1C	-7%[8.59 µM]	-31%[8.59 µM]
Clc1cccc(Nc2nnc(-c3ccccc3)c3ccccc23)c1	3.5µM*	7.1µM*!
CC#CCN1C(=O)N(C)C(c2ccccc2)C(C(=O)OC)=C1C (stereo unspecified)	10%[8.59 µM]	-4%[8.59 µM]
